From PubChem BioAssay
Most compounds without a hit are left out; they make up all but 8.9% or so of the library.
KB-V1 cytotox: kills drug-selected multidrug resistant KB-V1 cells; Potency, µM (top dose mostly 46.1 µM), usual class: cytotoxic; KB-V1 MDR cells viability, CellTiter-Glo, 72 h; 400,000 compounds, 3.4% hits; note: potency is the fitted concentration of half-maximal effect; % is set by controls: 0 for no effect and ±100 for the full control effect; nearly all actives have a fitted effect of over 60% in size
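qHTS viability screen in drug-selected KB-V1 MDR cells: 72 h compound treatment at 37 degrees C, ATP luminescence end point.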
KB-3-1 cytotox: kills parental KB-3-1 adenocarcinoma cells; KB-3-1 viability, CellTiter-Glo ATP luminescence, 72 h; Potency, µM (series often up to 46.1 µM), actives largely listed as cytotoxic; 400,000 compounds, 1.4% hits; note: potency is the fitted concentration of half-maximal effect; % is set by controls: 0 for no effect and ±100 for the full control effect; nearly all actives have a fitted effect of over 60% in size
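Here the drug-naive KB-3-1 line serves as comparator for MDR sub-line selectivity; cells received compound titrations, 72 h at 37 °C, then CellTiter-Glo readout.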
MCF10A rereplic: induces DNA re-replication in MCF 10a normal breast cells; AID 624296; 350,000 compounds, 2.9% hits; Potency, µM (series often up to 46.1 µM), for the others: top-dose activity, positive = re-replication, hits mostly activators; MCF 10A DNA re-replication, Hoechst nuclear intensity, 48 h; note: potency is the fitted concentration of half-maximal effect; % of control where 0% means no effect; nearly all actives have a fitted effect of over 50% in size
DRD3 agonist: agonists of human D3 dopamine receptor; P35462; D3R DiscoveRx beta-arrestin cells, luminescence, 90 min; max activation, %; 410,000 compounds, 0.58% hits; AID 652048; in the data active = max activation above about 30%; note: 0% is about no effect
Target sequence (P35462 whole entry, looked up): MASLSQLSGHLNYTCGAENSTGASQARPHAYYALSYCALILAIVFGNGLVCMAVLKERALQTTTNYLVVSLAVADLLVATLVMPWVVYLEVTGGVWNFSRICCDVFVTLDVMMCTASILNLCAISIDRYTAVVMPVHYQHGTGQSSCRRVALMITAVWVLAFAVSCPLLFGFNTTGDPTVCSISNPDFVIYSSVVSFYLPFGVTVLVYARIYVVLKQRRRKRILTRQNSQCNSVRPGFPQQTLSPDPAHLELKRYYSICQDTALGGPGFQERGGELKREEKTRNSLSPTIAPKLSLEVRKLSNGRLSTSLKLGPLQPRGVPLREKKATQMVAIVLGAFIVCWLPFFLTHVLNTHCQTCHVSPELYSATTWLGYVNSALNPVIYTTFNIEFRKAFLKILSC
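Cells at 1500/well, incubated overnight, then treated with pinned compounds (dopamine as control) for 90 min at 37 degrees C. DiscoveRx reagent added for 30 - 60 minutes at room temperature; luminescence read.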
DRD3 antagonist: D3 dopamine receptor (human) antagonism. 360,000 compounds, 2.5% hits. D3R cells, DiscoveRx beta-arrestin luminescence, antagonist mode; hits give low values. P35462. max response, negative = inhibition, %; in the data active = max response below about -50%; inconclusive = no clear call, values can overlap the other calls; note: % is set by controls: 0 for no effect and ±100 for the full control effect
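Cells plated overnight at 1500 cells/well, then exposed to library compounds with dopamine controls for 90 minutes at 37 degrees C. DiscoveRx reagent added for 30–60 minutes at room temperature; luminescence read, quantitative HTS format.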
SW480 rerep: inducers of DNA re-replication in SW480 colon cancer cells | AID 624297 | 340,000 compounds, 1.8% hits | Potency, µM (top dose mostly 46.1 µM), for the others: top-dose re-replication activation, most hits filed as activators | SW480 DNA re-replication, Hoechst DNA content imaging, 48 h; note: potency is the fitted concentration of half-maximal effect; % of control where 0% means no effect; nearly all actives have a fitted effect of over 55% in size
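Image-based DNA-content assay: after two days of treatment, nuclei were labelled with the DNA dye Hoechst and imaged, and hits were compounds raising the count of nuclei showing high fluorescence intensity.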
An asterisk follows results filed as active; i = inactive; ? = inconclusive; . = not tested or not shown; ! = not confirmed by another sample. Unless noted, calls come from the whole dose curve; as a rule, active = well fitted curve in the direction sought with a large enough effect; inconclusive = small, poorly fitted or top-dose-only effect, or another doubt; inactive = no such curve, though single readings can be large; an effect the other way counts as inactive or inconclusive.

SMILES | KB-V1 cytotox | KB-3-1 cytotox | MCF10A rereplic | DRD3 agonist | DRD3 antagonist | SW480 rerep
COc1cc2c(cc1NC(=O)c1cccc(S(=O)(=O)N(C)C)c1)oc1ccccc12 | 10µM* | i | ? | 18 | 11 | ?
O=C1NCCN(Cc2ccc(F)cc2)C1=O | i | i | . | 8 | . | .
O=C(NC12CC3CC(CC(C3)C1)C2)c1cc2nc(-c3ccco3)cc(C(F)(F)F)n2n1 | i | i | 3.7µM* | -8 | -6 | 15µM*
COc1ccc(N2CCCC2)c(NC(=O)COc2ccccc2Cl)c1 | i | i | ? | 4 | 15 | -2%
Cc1ccccc1-n1c(C)cc(/C=C2/C(=N)N3C(c4ccccc4)=CSC3=NC2=O)c1C | ? | ? | ? | -5 | -15 | 14µM*
N=C1/C(=C\c2ccc(-c3cccc(C(=O)O)c3)o2)C(=O)N=C2SC=C(c3ccccc3)N12 | i | i | 3.3µM* | 3 | -15 | 8.2µM*
CCOC(=O)C1=CCN(S(=O)(=O)c2cccc(Cl)c2)C1c1ccccc1 (centres undefined) | 18µM* | i | . | -9 | 16 | .
Cc1cccc(NC(=O)c2cnc3sc(N4CCCC4)nn3c2=O)c1C | . | . | . | 1 | . | .
C/C(=N\N=C(/N)c1nonc1N)c1ccc2c(c1)OCO2 | 1.5µM* | 6.5µM* | 0% | -8 | -9 | -7%
CCc1nnc(NS(=O)(=O)c2ccc(N/C=C\C(=O)c3ccc4ccccc4c3)cc2)s1 | i | i | 23µM* | -28 | ? | 14%
COc1ccc(/C=c2/sc3n(c2=O)C(c2ccccc2OC)C2=C(N=3)c3ccccc3CC2)cc1O (centres undefined) | ? | ? | 18µM* | -1 | 3 | 5.2µM*
Cc1ccc2nc3c(cc2c1)c(NC(=O)c1ccco1)nn3CC(C)C | i | i | 12% | 7 | -13 | ?
CC(=O)OC(=C(OC(C)=O)c1ccccc1)c1ccccc1 | i | i | -1% | -9 | 0 | -1%
COc1ccc(CN2CSC(=S)N(Cc3ccccc3)C2)cc1 | i | i | ? | -3 | -1 | ?
CN1C(=O)/C(=C/c2ccccc2Cl)Sc2ccc(C(=O)N3CCCC3)cc21 | i | i | 18µM* | 4 | 18 | -8%
CC(C)NC(=O)C1C(c2ccc(C(F)(F)F)cc2)=Nc2ccccc2N1C(=O)c1cc2ccccc2[nH]1 (centres undefined) | i | i | . | 8 | 10 | .
O=C1[C@@H]2Cc3c([nH]c4ccccc34)C(c3cccc([N+](=O)[O-])c3)N2C(=O)CN1CCCO (some centres undefined) | i | i | -18% | -9 | -58* | -12%
Cc1cccn2cc(-c3ccc(S(=O)(=O)N4CCOCC4)cc3)nc12 | 2.3µM* | i | 1% | 1 | 45 | -4%
COc1ccc2c(c1)c1c(c(=O)n(-c3ccccc3C)c(=O)n1Cc1c(F)cccc1Cl)n2C | i | i | . | -14 | . | .
COc1ccc(OCCCCN(C)Cc2ccccc2)cc1 | i | i | ? | -27 | -29 | 3%
COc1cc2sc3ccc(C#Cc4ccc(N)cc4)cc3c(=O)c2cc1OC | i | i | ? | 35* | 6 | ?
CCCC12CN3CC(C)(CN(C1)C3c1ccc(CC)cc1)C2=O (centres undefined) | i | i | . | 2 | . | .
Cc1ccc(OCCN2CCN(C(=O)CCC(=O)Nc3nnc(C)s3)CC2)cc1 | i | i | 1% | 37* | -3 | 0%
O=c1ccc2c([nH]1)CCCCCCCCCC2 | 7.3µM* | ? | ? | -2 | 6 | 0%
Cc1cc(C(C)(C)C)cc(C)c1CC1=NCCN1 | i | i | 11% | 0 | -79* | -9%
SMILES | KB-V1 cytotox | KB-3-1 cytotox | MCF10A rereplic | DRD3 agonist | DRD3 antagonist | SW480 rerep
COc1cc2c[n+](C)c3c4ccccc4ccc3c2cc1OC | ? | 9.2µM* | -8% | 2 | -4 | ?
COc1ccc(S(=O)(=O)N[C@@H](C)C(=O)OCC(=O)Nc2cc3oc4ccccc4c3cc2OC)cc1 | i | i | 5% | -11 | 13 | 1%
COCCOC(=O)c1c(C)oc2ccc(NS(=O)(=O)c3ccc(F)cc3)cc12 | 5.2µM* | i | 1% | 6 | 11 | -1%
N#Cc1ccc(-c2ccccc2)nc1SCC(=O)c1cccc(Cl)c1 | i | i | 14µM* | 0 | -10 | 0%
CCN(CC)c1ccc(C(=O)N/N=C(\C)c2ccc(O)cc2)cc1 | i | 13µM* | 8.2µM* | 3 | 7 | -4%
C=Cc1ccc(Cn2c(C)c(CNCc3cccc(Br)c3)c(C(=O)O)c2C)cc1 | i | i | . | 2 | . | .
CNC(=O)C1CCC(Cn2c(=O)c3sccc3n(Cc3ccc(F)cc3)c2=O)CC1 (centres undefined) | i | i | . | 1 | . | .
CCOc1cc(/C=N/O)ccc1OCC(=O)Nc1cccc(C)c1 | 13µM* | i | ? | 2 | 16 | 5%
COc1ccc(C2=Nn3c(nnc3-c3ccccc3F)SC2)cc1OC1CCCC1 | ? | 8.2µM* | ? | . | . | ?
COCCn1c(N)c(C(=O)NCc2cccs2)c2nc3ccccc3nc21 | ? | ? | 8.2µM* | -3 | 18 | ?
CCCC(=O)NCCCCNC(=O)CCC | i | i | -1% | -1 | -15 | -8%
COc1ccc(N2C(=O)CC(NNC(=O)c3cc(C)oc3C)C2=O)cc1 (centres undefined) | i | i | 2.6µM* | -6 | -1 | 6%
O=C1CCc2cc([S+](=O)([O-])Nc3ccc(N[S+](=O)([O-])c4ccc5c(c4)CCC(=O)N5)cc3)ccc2N1 | i | i | . | . | . | .
CN(c1ccc(F)cc1)S(=O)(=O)N1CCCC(C(=O)NCCc2ccccc2)C1 (centres undefined) | i | i | . | 3 | . | .
COc1cc(/C=C(/NC(=O)c2ccccc2)C(=O)Nc2ccccc2)c([N+](=O)[O-])cc1OC | 16µM* | i | 0% | -4 | 1 | 1%
CCOC(=O)c1c(C)oc2nc(C)nc(NCC3CCN(Cc4ccc(Cl)cc4)CC3)c12 | i | i | . | -18 | . | .
Cc1cc[n+](C2=C([O-])c3ccccc3C(=O)/C2=N\S(=O)(=O)c2cccs2)cc1C | i | i | 21µM* | -7 | 5 | ?
COc1ccc(N2C3=C(C(=O)CC(C)(C)C3)C(c3ccccc3OC)C3=C2CC(C)(C)CC3=O)cc1 | ? | i | 16µM* | 9 | 74 | 18µM*
CCN(CC)S(=O)(=O)c1ccc(N2CCOCC2)c(NC(=O)C23CC4CC(CC(Cl)(C4)C2)C3)c1 | 23µM* | i | ? | -4 | 9 | -27%
COC(=O)c1ccc(N/C=C/C(=O)c2ccc(OC)c(OC)c2)cc1 | i | i | ? | 11 | 18 | -5%
Clc1ccc(C(c2nnnn2C2CCCC2)N2CCSCC2)cc1 (centres undefined) | i | i | 21µM* | -2 | -7 | -3%
CCCOc1ccc(N2C(=O)CC(N3CCC(C(=O)OCC)CC3)C2=O)cc1 (centres undefined) | i | i | 15µM* | -2 | 7 | 2%
COCCNc1nnc(Cc2ccccc2)c(=O)[nH]1 | i | i | -1% | 2 | -13 | 1%
Cc1cccc(C(=O)Nc2ccc(C(=O)c3ccncc3)cc2)c1 | i | ? | . | 3 | 10 | .
O=C(Nc1nc2c(s1)CCCC2)c1ccc(N2C(=O)CCC2=O)cc1 | i | i | -20% | -2 | -24 | -7%
